Rows were chosen to be rich in hits. Some 2.4% of all compounds tested hit in one or more screens of this group.
ANO1 activ – mouse TMEM16A channel activation, primary screen; 0.3% of 340,000 active; Q8BHY3; B-score at 10 µM; HEK293 TMEM16A/YFP-H148Q/I152L, iodide quench fluorescence; hits give low values;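 active means fluorescence-ratio B-score plate-corrected deviation score at least 3 library SD below zero, with starting fluorescence score within 5 deviations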;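 further: channel opened by trigger with iodide after compound preincubation; score built on the fluorescence ratio of max minus min over baseline; more negative score means more quench and so TMEM16A activation or potentiation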
Target sequence (Q8BHY3 whole entry, looked up): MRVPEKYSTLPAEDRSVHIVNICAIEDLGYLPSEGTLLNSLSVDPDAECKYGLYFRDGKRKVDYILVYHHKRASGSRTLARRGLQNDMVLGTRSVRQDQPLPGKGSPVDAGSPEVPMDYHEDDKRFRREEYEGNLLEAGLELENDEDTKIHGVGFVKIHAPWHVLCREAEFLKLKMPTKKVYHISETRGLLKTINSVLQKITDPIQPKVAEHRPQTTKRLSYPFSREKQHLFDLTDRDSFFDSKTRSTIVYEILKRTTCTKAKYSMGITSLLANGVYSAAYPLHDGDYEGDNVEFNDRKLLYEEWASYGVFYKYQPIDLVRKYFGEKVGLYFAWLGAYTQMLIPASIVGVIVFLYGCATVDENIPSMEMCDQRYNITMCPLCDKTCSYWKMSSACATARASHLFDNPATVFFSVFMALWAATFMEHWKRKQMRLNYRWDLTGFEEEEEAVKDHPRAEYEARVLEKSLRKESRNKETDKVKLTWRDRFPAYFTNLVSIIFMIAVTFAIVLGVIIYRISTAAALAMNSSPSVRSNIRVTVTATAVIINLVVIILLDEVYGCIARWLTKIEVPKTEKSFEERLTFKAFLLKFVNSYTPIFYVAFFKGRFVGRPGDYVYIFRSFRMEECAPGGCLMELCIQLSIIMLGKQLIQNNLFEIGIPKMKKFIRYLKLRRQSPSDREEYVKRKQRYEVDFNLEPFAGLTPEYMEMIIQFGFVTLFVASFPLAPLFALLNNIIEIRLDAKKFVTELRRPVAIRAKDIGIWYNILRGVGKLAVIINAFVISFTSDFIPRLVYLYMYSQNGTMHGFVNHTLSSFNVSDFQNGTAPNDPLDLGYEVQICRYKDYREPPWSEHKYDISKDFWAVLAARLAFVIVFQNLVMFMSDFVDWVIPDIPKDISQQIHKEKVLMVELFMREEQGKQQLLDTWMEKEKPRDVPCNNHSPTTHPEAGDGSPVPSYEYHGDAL
CHT allo act – allosterically activates the human high affinity choline transporter; Q9GZV3; CHT-expressing cells, membrane potential dye, choline EC20; hits give high values; LV-AA mutant CHT in HEK293 cells; B-score at 10 µM; 0.49% of 310,000 active; AID 488977;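 active means initial fluorescence not abnormally high and integrated response B-score, plate-corrected, over 3 SD above library mean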
CHT inh – inhibitors of human choline transporter CHT; Q9GZV3; CHT-expressing cells, membrane potential dye, choline response; hits give low values; B-score at 10 µM; 0.86% of 310,000 active; AID 488975;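 active means B-score over 3 SD under the library average, and starting fluorescence ratio not unusually high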;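 further: choline stimulus applied at its EC90 after an EC20 pre-addition; B-score computed on integrated fluorescence ratio after choline addition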
TMEM16A inh – blocks the mouse calcium-activated chloride channel TMEM16A; HEK293 TMEM16A/YFP iodide influx fluorescence, ionomycin; normalized B-score (activity score, 25-100; higher = stronger inhibition) at 10 µM; 1.2% of 310,000 active;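 active means ratio plate-corrected score three or more library SD toward inhibition, starting fluorescence score within five deviations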;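 further: score derived from kinetic fluorescence span divided by baseline fluorescence per well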
CHT activ conf – confirmation of human choline transporter (CHT) activators | shares compounds with CHT allo act | CHT-expressing cells, membrane potential dye fluorescence (FDSS); % of choline EC20–EC90 response window; HEK293 expressing CHT LV-AA mutant; choline added at its EC20 | activation, % at 10 µM | 91% of 2,500 active | AID 504833;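 active means primary screen active, with duplicate mean activation above negative control mean plus 3 SD, cut at about 11% in these data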
HEK293 MP dye – activity in parental HEK293 cells lacking CHT; membrane potential dye fluorescence (FDSS); measured after EC20 choline addition; shares compounds with CHT allo act; ratio readout change at 10 µM, hits read low; 62% of 2,500 active; AID 623908;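 active means duplicate-averaged ratio beyond 3 SD from buffer wells, up or down, though filed actives are nearly all decreases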
* = called active by the depositor; i = inactive; x = no result given.

SMILES | ANO1 activ | CHT allo act | CHT inh | TMEM16A inh | CHT activ conf | HEK293 MP dye
COc1ccc(NC(=O)COC(=O)c2c3c(nc4ccccc24)CCCC3)cc1Cl | i | i | i | i | 12.8* | i
CCOC(=O)c1ccc(NC(=O)Nc2ccon2)cc1 | i | i | i | i | 29.7* | i
CCN(CC)CCNC(=O)C(=O)Nc1ccc(C(=O)OC)cc1 | i | i | i | i | x | x
O=C(N/N=C/c1ccncc1)c1cccc([N+](=O)[O-])c1 | x | i | i | i | 48.7* | -51.3*
CC(=O)N1CCSc2ccc(S(=O)(=O)NCCc3ccc(C)cc3)cc21 | i | i | i | i | x | x
CCN(CC)CCNC(=O)c1nn(-c2ccc(Cl)cc2)c2c1CCc1cc(OC)ccc1-2 | i | x | x | x | x | x
COc1ccc(-c2csc3nc(C)nc(N4CCCCC4)c23)cc1OC | i | i | i | i | 26.7* | i
CCOC(=O)c1c(C)n(C)c2ccc(OC)c(NC(=O)CCN3CCC(Cc4ccccc4)CC3)c12 | i | i | i | i | 7.3 | i
CCOc1ccc(-n2c(-c3ccccc3)c[n+]3c2CCCCC3)cc1 | i | 12.9* | i | i | 43.7* | i
CCCCn1c2c(c(=N)c3c1CCC3)CCC2 | i | 7.4* | i | i | 34.6* | -51.6*
Cc1cccc2cc3c(N)c(C(=O)N4CCc5ccccc54)sc3nc12 | i | i | i | i | 26.5* | i
O=C(c1ccco1)N1CCN(c2nc3ccccc3c(=O)n2-c2ccccc2)CC1 | i | i | i | i | x | x
CN1CCN(c2nc(C#N)cc(-c3ccccc3)n2)CC1 | i | i | i | i | 23.0* | -22.5*
CC(=O)Nc1cc(NC(=O)C2C3C=CC(C3)C2C(=O)O)ccc1Cl (configuration not stated) | i | i | i | i | x | x
O=C(Nc1ccccc1)c1ccc[n+](Cc2ccc([N+](=O)[O-])cc2)c1 | i | i | i | i | 41.9* | -31.8*
O=C(CN1C(=O)/C(=C/c2ccccc2Cl)SC1=S)NC1CCS(=O)(=O)C1 (configuration not stated) | i | i | i | i | x | x
CC(C)(C)c1ccc(C(=O)N2CCCN(c3ccc([N+](=O)[O-])cn3)CC2)cc1 | i | i | i | i | x | x
CCOc1ccccc1NC(=S)Nc1ncccc1C | i | i | i | i | x | x
COc1ccccc1S(=O)(=O)Nc1cc(S(=O)(=O)N2CCCCC2)ccc1N1CCOCC1 | i | i | i | i | x | x
O=C1Nc2cc(Cl)ccc2C1(N1CCNCC1)C(F)(F)F (configuration not stated) | i | i | i | i | x | x
COCCCn1c(=O)c2ccccc2c2ccccc2c1=O | i | i | i | i | x | x
COC(=O)C1CN(C(=O)C(C)Oc2ccc(C(C)C)cc2)c2ccccc2O1 (configuration not stated) | i | i | i | i | 18.1* | i
Cn1cnc2c(N3CCCCC3)nccc21 | i | 8.69* | i | i | 70.8* | -64.5*
CN1CCN(S(=O)(=O)c2ccc3c4c(cccc24)C(=O)N3)CC1 | i | 10.1* | i | i | 84.0* | -85.5*
COCCCNC(=O)CCC(=O)Nc1ccc2nc(N3CCOCC3)cc(C)c2c1 | i | 7.97* | i | i | 37.0* | -52*
SMILES | ANO1 activ | CHT allo act | CHT inh | TMEM16A inh | CHT activ conf | HEK293 MP dye
CC(=O)c1ccc(NC(=O)c2ccn(C(=O)OCC(C)C)n2)cc1 | i | i | i | i | 17.6* | -35.7*
COC(=O)C1=NN(C(=O)c2ccc(Cl)cc2)C(O)(c2ccccc2)C1 (configuration not stated) | i | i | i | i | x | x
COc1ccc(NC(=O)C(OC(=O)c2cnccn2)c2ccccc2)cc1Cl (configuration not stated) | i | i | i | i | x | x
CCCCCCSc1ccc([C@H]2N[C@@](CC(C)C)(C(=O)OC)[C@H]3C(=O)N(C)C(=O)[C@@H]23)cc1OC | i | 7.2* | i | i | 18.1* | i
COc1ccc(N2CCN(C(=O)CCCOc3cc(=O)n(C)c4ccccc34)CC2)cc1 | i | i | i | i | x | x
COc1ccc(N(C)C(=O)Cc2c(C(=O)O)[nH]c3ccccc23)cc1 | i | i | i | i | x | x
CCN1CCc2c(sc(N)c2C#N)C1 | i | i | i | i | 36.8* | -38.8*
COC(=O)CCCC1=CC2=C(c3ccccc3)C(=O)C(C)(OC(=O)C3CCCC3)C(=O)C2=CN1Cc1ccco1 (configuration not stated) | i | 9.08* | i | i | 47.3* | i
CCCCN(C)CCNS(=O)(=O)c1ccc2c(c1)n(C)c(=O)c(=O)n2C | i | 17.1* | i | i | 76.1* | -84.1*
COn1c(C)c(C(C)=O)c2c3nonc3ccc21 | i | i | i | i | x | x
CCN1c2ccccc2-c2nc3ccccc3n2C1c1cccs1 (configuration not stated) | i | 7.4* | i | i | 44.7* | i
Cc1ccc(S(=O)(=O)N(C)CC(=O)OCC(=O)NCCc2ccc(S(N)(=O)=O)cc2)cc1 | i | x | x | x | x | x
CCOC(=O)C1CCCN(S(=O)(=O)c2ccc(C)cc2)C1 (configuration not stated) | i | i | i | i | x | x
CC(=O)OCCCn1c(C)[n+](C)c2cc(Cl)c(Cl)cc21 | i | 9.71* | i | i | 67.3* | -61.6*
CCOc1ccc(Nc2cc(C)nc3ccc(C)cc23)cc1 | i | i | i | i | 35.2* | -47.1*
O=c1[nH]c(=O)c2cc3ccccc3nc2[nH]1 | i | x | x | x | x | x
C=C[C@@H]1c2cccc(C)c2N(S(=O)(=O)c2ccc(C)cc2)[C@H](c2ccc(OC(C)=O)cc2)C1(C#N)C#N | i | x | x | x | x | x
CCOC(=O)C1CCN(c2nc(C)nc3c2oc2ccccc23)CC1 | i | 8.05* | i | i | 1.4 | i
COc1ccc(C(C)n2c(C)c3c(C)nnc(C)c3c2C)cc1 (configuration not stated) | i | 6.61* | i | i | 55.7* | -44.9*
CC(C)CSc1nsc(N)n1 | i | i | i | i | 26.6* | i
CCC1=[N+](C)c2cccc3cccc(c23)N1C | i | 9.61* | i | i | 71.3* | -86.3*
COc1ccc(C2=CSC3=NCCN23)cc1Br | i | 6.56* | i | i | 29.4* | -47*

Bioassay records deposited in PubChem by Johns Hopkins Ion Channel Center.
